Assay outcomes: PubChem BioAssay, several laboratories
Shown are actives, neighbours in structure and some others; about 4.1% of the full set was active somewhere.
RecA intein inh = Mtb RecA intein splicing inhibition; P9WHJ3; cell-free RecA intein splicing, fluorescence; inhibition, % (concentration not given with the values); actives 0.75% (n = 290,000); AID 2221; in the data active = inhibition above about 30%;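 also: 0% = vehicle wells and 100% = reference inhibitor control wells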
Target sequence (P9WHJ3 whole entry, looked up): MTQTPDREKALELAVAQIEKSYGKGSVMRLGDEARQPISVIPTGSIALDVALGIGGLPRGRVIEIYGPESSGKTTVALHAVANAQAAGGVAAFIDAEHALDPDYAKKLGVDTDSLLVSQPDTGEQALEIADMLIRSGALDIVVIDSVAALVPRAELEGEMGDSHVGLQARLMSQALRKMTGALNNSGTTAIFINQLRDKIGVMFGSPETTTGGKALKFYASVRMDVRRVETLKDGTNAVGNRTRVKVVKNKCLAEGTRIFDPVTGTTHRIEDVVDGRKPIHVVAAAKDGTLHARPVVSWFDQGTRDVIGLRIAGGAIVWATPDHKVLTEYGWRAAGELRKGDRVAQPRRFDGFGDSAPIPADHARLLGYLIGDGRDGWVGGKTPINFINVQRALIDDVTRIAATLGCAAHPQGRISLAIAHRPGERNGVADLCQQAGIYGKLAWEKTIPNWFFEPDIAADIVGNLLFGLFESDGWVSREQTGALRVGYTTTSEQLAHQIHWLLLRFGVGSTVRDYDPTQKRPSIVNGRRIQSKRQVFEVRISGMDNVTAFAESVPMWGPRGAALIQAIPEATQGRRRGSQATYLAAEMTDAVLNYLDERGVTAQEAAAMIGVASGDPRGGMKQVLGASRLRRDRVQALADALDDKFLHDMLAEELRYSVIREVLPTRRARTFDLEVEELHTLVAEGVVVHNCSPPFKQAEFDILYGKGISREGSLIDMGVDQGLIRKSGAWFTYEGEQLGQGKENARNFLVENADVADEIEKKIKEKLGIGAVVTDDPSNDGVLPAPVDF
GDH-TPI counter = inhibits GDH-TPI coupling enzymes, artifact for Mtb FBA screen; GDH-TPI coupled enzyme counterscreen, NADH absorbance; inhibition, % at 4.8 µM; actives 1.2% (n = 360,000); AID 588335; in the data active = inhibition above about 30%;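 also: 0% = DMSO wells and 100% = wells lacking the enzyme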
FBA Mtb inh = Mtb fructose-bisphosphate aldolase inhibition; actives 2.3% (n = 360,000); purified M. tuberculosis FBA, fluorescence read-out; inhibition, % at 1 µM; AID 588726; P9WQA3; in the data active = inhibition above about 27%;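 also: 0% = vehicle and 100% = reference inhibitor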
Vc quorum ag = inducers of Vibrio cholerae quorum light production without autoinducers; V. cholerae BH1578 lux reporter, luminescence, 6 h; activation, % at 18.7 µM; actives 0.16% (n = 350,000); in the data active = activation mostly above about 9.7%, no sharp cut-off
Mtb UGM inh = inhibitors of M. tuberculosis UDP-galactopyranose mutase. P9WIQ1. purified UGM, fluorescence polarization probe displacement. inhibition, % at 10 µM. actives 0.06% (n = 320,000). AID 504406; in the data active = inhibition above about 10%, passing the limit was not always enough
Rv3671c inh = inhibits the M. tuberculosis serine protease Rv3671c; P9WHR9; AID 2606; inhibition, % at 5.96 µM; actives 0.048% (n = 320,000); in the data active = inhibition above about 38%;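 also: extracellular domain of Rv3671c used as enzyme; 0% = enzyme with DMSO and 100% = no enzyme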
GFP chromophore = counter-screen GFP chromophore formation inhibition; cell-free GFP chromophore formation, fluorescence; EC50, µM; actives 83% (n = 2,100); shares compounds with RecA intein inh; call rule not given here
Numbers without * were called inactive; i = inactive; x = no result given.

SMILES	RecA intein inh	GDH-TPI counter	FBA Mtb inh	Vc quorum ag	Mtb UGM inh	Rv3671c inh	GFP chromophore
Oc1ccc(/C=N/Nc2ccc(C(F)(F)F)cn2)c(O)c1	41.7*	24.2	-1.7	i	1.4	19.5	>38
C/C(CC(=O)Nc1ccc(Cl)cc1Cl)=N\NC(=O)C(=O)N1CCCC1	0.9	2.1	-0.5	-0.3	-1.2	-1.9	x
COC(=O)c1ccccc1NC(=O)C(C)n1nc(C)c2c(C)n(-c3ccccc3)nc2c1=O (configuration not stated)	97.3*	1.5	6.6	i	-0.1	-6.0	>38
c1ccc(-c2nnc(-c3ccccn3)nc2NC2CCCCC2)cc1	37.9*	17.9	-2.3	i	-1.7	3.4	22.6*
CC1=C(C)/C(=N\OC(=O)/C=C/c2ccccc2)C=CC1=O	37.6*	6.7	-1.0	-2.2	-1.4	2.2	>38
COc1ccc(C2C(C#N)=C(N)Oc3n[nH]c(C)c32)cc1CSc1ccccn1 (configuration not stated)	80.5*	17.9	-0.5	-1.4	2.4	5.3	17.2*
CCOc1ccc(C(=O)CCC(=O)N2CCC(C(=O)OC)CC2)cc1	-4.5	-2.1	-1.3	i	1.6	1.9	x
CCN(C(=O)CN1C(=O)S/C(=C\c2ccccc2OC)C1=O)C1CCS(=O)(=O)C1 (configuration not stated)	1.8	9.6	-1.4	0.5	-1.2	-2.6	x
Fc1ccc(-[n+]2nc(Nc3ccccc3)sc2-c2c3ccccc3cc3ccccc23)cc1	48.6*	9.2	-2.9	-0.4	-1.2	3.6	16.4*
COc1ccc(/C=C/C(=O)c2ccccc2)cc1COc1ccc(F)cc1	41.5*	26.4	-2.2	0.5	4.5	-10.0	>38
CC1CN(S(=O)(=O)c2ccc(C(=O)OCc3ccc(C#N)cc3)cc2)CC(C)O1 (configuration not stated)	x	1.3	-0.2	-0.6	-2.8	-13.2	x
COc1cc(/C=N/NC(=S)Nc2cccc(Cl)c2C)ccc1OCC(=O)N1CC(C)OC(C)C1 (configuration not stated)	55.2*	32.6*	-2.0	-0.2	0.1	5.8	36.7*
Cc1ccc(F)cc1C(=O)N1CCCC(c2cc(C(=O)Nc3ccccc3Cl)no2)C1 (configuration not stated)	x	11.5	-0.3	i	x	x	x
CC(C)(C)c1ccc(/C=C(\c2nc3ccccc3[nH]2)S(=O)(=O)c2ccccc2)cc1	82.4*	2.9	-3.9	i	4.3	-65.4	6.61*
CCc1ccc(S(=O)(=O)Nc2cc(SCC(=O)O)c(O)c3ccccc23)cc1	93.8*	7.6	1.9	i	0.8	-114.1	0.703*
COc1cccc(C(=O)Nc2nc(-c3ccc(S(=O)(=O)N4CCOCC4)cc3)cs2)c1	5.7	13.4	3.6	i	-1.9	-60.3	x
CCOC(=O)c1ccc(NS(=O)(=O)c2c(N)[nH]c(=O)[nH]c2=O)cc1	2.9	-0.4	0.8	i	-0.8	-16.4	x
Cc1[nH]c2ccc(F)cc2c1CCN(Cc1cccnc1)C(=S)Nc1ccc(F)cc1	40.3*	-3.1	0.0	-0.4	-5.0	17.9	>38
CCOC(=O)C(C(=O)OCC)c1cc(Br)c2noc3c2c1C(=O)c1ccccc1-3	82.1*	2.5	3.8	i	-0.2	-1.4	3.3*
COc1cc2c(cc1OC)C(c1cc(C)ccc1C)CC(=O)N2 (configuration not stated)	1.9	4.2	1.3	0.2	-2.3	x	x
CN(C)c1ncc(S(=O)(=O)c2ccccc2)c(=O)[nH]1	-0.7	-8.6	3.5	i	1.6	6.9	x
Cc1c(N=C2C=CC(=O)c3ccccc32)c(=O)n(-c2ccccc2)n1C	72.3*	3.9	-2.6	-0.3	x	x	1.81*
CCOc1ccc(NC(=O)C(c2ccccn2)N(C(=O)CCl)c2ccc(F)cc2)cc1 (configuration not stated)	66.4*	5.4	1.2	i	-0.4	-10.7	15.1*
C/C(=N/NC(=O)CN1CCN(Cc2ccccc2Cl)CC1)c1ccco1	1.5	0.0	3.0	-0.3	4.7	11.5	x
Cc1ccc(NC2=C(NCCO)C(=O)c3ccccc3C2=O)cc1	70.7*	17.9	-0.8	-0.2	5.1	-179.2	19.9*
COc1ccc(NC(=O)/C(Cl)=C(/Cl)S(=O)(=O)Cc2ccccc2)cn1	76.4*	-1.0	0.3	i	x	x	7.45*
COc1ccc(-c2ccc(C(=O)NCc3ccc(C(F)(F)F)cc3)c3occc23)c(C)c1	x	6.2	11.9	i	x	x	x
CC1(C(=O)Nc2ccc3c(c2)OCO3)Cc2c(-c3cccc(C(F)(F)F)c3)ccnc2O1 (configuration not stated)	x	16.6	0.3	-0.3	x	x	x
CCN(CC)c1ccc(C2C(C(=O)Nc3ccccn3)=C(C)NC3=C2C(=O)CC(C)(C)C3)cc1 (configuration not stated)	-26.3	-4.3	2.5	i	-2.9	4.7	x
